Only some compounds are listed: those with a hit (about 3.6% of all), similar ones and a draw of the others.
AmpC inh no detg = qHTS Inhibitors of AmpC Beta-Lactamase (assay without detergent); AID 485341, 2010; 330,000 compounds, 0.52% hits; AmpC nitrocefin hydrolysis, absorbance 480 nm, 0.0001% Triton; P00811; Potency, µM (doses to about 57.1 µM), most hits filed as inhibitors; further: nearly all actives have a fitted effect of over 20% in size
Target sequence (P00811 whole entry, looked up): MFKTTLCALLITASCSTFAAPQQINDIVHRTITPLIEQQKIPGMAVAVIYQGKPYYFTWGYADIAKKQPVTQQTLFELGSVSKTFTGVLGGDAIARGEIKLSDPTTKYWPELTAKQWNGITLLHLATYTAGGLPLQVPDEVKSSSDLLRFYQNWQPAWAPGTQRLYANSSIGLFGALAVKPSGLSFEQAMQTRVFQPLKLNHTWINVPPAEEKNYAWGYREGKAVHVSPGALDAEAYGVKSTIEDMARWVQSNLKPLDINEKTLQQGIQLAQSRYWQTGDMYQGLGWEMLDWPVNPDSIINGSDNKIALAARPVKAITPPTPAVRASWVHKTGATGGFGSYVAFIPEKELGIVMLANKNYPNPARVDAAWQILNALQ
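20 mM phosphate pH 7.0 + 0.01% (detergent screen) or 0.0001% Triton X-100; 5.3 nM AmpC reagent; cpd preinc 15 min RT; nitrocefin (800 uM stock) to start; A480 q20 s × 4 min; Activity was normalised to no-enzyme and no-compound control wells.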
AmpC inh detg = qHTS Inhibitors of AmpC Beta-Lactamase (assay with detergent) | P00811 | AmpC hydrolysis of nitrocefin, absorbance 480 nm, 0.01% Triton | Potency, µM (series often up to 114 µM), usual class: inhibitors | 370,000 compounds, 0.041% hits | AID 485294, 2010; further: nearly all actives have a fitted effect of over 25% in size
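20 mM phosphate pH 7.0 + 0.01% (detergent screen) or 0.0001% Triton X-100; 5.3 nM AmpC reagent; cpd preinc 15 min RT; nitrocefin (800 uM stock) to start; A480 q20 s × 4 min; Activity was normalised to no-enzyme and no-compound control wells.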
FBPA Giardia inh = qHTS Assay for Inhibitors of Fructose-1,6-bisphosphate Aldolase from Giardia Lamblia. Potency, µM (series often up to 59.6 µM), actives largely listed as inhibitors. AID 2451, 2010. A8B2U2. 290,000 compounds, 0.71% hits. purified Giardia FBPA; further: nearly all actives have a fitted effect of over 55% in size
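Giardia FBPA (40 nM reagent) was preincubated 10 min at RT with compound (up to 57.5 uM final), then substrate plus GAPDH/TPI/NAD/arsenate coupling system with diaphorase/resazurin was added; resorufin fluorescence (525/598 nm) was read after 20 min.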
Sm TGR block = qHTS Assay for the Inhibitors of Schistosoma Mansoni Peroxiredoxins; Schistosoma mansoni thioredoxin glutathione reductase (TGR), Q962Y6; purified TGR, DTNB reduction, TNB absorbance 405 nm; Potency, µM (titrated, usually from 114 µM), hits mostly inhibitors; 360,000 compounds, 3% hits; AID 485364, 2010; further: nearly all actives have a fitted effect of over 60% in size
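First, TGR (20 nM dispensed) and NADPH were mixed with compound. Second, a 15 min room-temperature incubation followed. Third, further NADPH and then DTNB were added to start the reaction. Finally, TNB absorbance was monitored kinetically.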
Large screens that a line does not name were inactive. The call rests on the fitted dose curve; in most records, active means well fitted curve in the direction sought with a large enough effect; inconclusive means small, poorly fitted or top-dose-only effect, or another doubt; inactive means no such curve, though single readings can be large; an effect the other way counts as inactive or inconclusive.

O=C(CC1C(=O)NCCN1Cc1ccccc1C(F)(F)F)NC1CCCCCC1 (stereo not given)	AmpC inh detg inconclusive, Sm TGR block 25µM
CC(C)(C)c1ccc(C(=O)Nc2ccc(NC(=O)c3ccc(Cl)c(Cl)c3)cc2)cc1	none (no result: AmpC inh no detg, FBPA Giardia inh)
COc1cc(C(=O)O/N=C2\C=CC(=O)C(C)=C2)cc(OC)c1OC	FBPA Giardia inh 20µM, Sm TGR block 3.2µM
CCOC(=O)CC(NC(=O)Cc1cccs1)c1ccccc1Cl (stereo not given)	Sm TGR block 89µM
Cc1ccc(S(=O)(=O)NCc2cc(=O)n(C)c(=O)n2C)cc1C	none
CSCc1ccc(C(=O)N2CCCC(Nc3ccc4c(c3)OCCO4)C2)o1 (stereo not given)	AmpC inh detg inconclusive, Sm TGR block 28µM
CC(C)NC(=O)c1cnc2sc(N3CCCCCC3)nn2c1=O	none (no result: AmpC inh no detg, FBPA Giardia inh)
Cc1ccc2oc(=O)c(/C=C(\O)c3ccccc3)nc2c1	FBPA Giardia inh inconclusive
Cc1ccc(C)c(N2CCN(CCCNC(=O)Cn3cc4c(n3)CCC(C)C4)CC2)c1 (stereo not given)	AmpC inh no detg 35µM, AmpC inh detg inconclusive
O=C(Cn1cnc2nc3c(cc2c1=O)CCCC3)Nc1ccc(F)cc1Cl	none (no result: AmpC inh no detg, FBPA Giardia inh)
O=C(CSc1nc2c(c(=O)[nH]1)CCC2)Nc1ccccc1C(F)(F)F	none (no result: AmpC inh no detg, FBPA Giardia inh)
COCCCNC(=O)C1CCN(c2cc(C)nc3c(-c4ccc(Cl)cc4)c(C)nn23)CC1	none (no result: AmpC inh no detg, FBPA Giardia inh)
COCCCN1C(=O)C2C(C(=O)Nc3cc(C)cc(C)c3)C3C=CC2(O3)C1C(=O)NC1CCCCC1 (stereo not given)	FBPA Giardia inh inconclusive, Sm TGR block 40µM
COc1ccccc1NC(=O)c1nc(S(=O)(=O)Cc2ccccc2)ncc1Cl	Sm TGR block 10µM (no result: FBPA Giardia inh)
CCCC(C(=O)NCc1ccco1)N(Cc1ccco1)C(=O)CNS(=O)(=O)c1ccccc1 (stereo not given)	none
COc1cc(C(C[N+](=O)[O-])c2c(C)cc3ccccn23)ccc1O (stereo not given)	Sm TGR block 18µM
CCN(CC)S(=O)(=O)c1cccc(C(=O)OCC(=O)NC(C)c2ccccc2)c1 (stereo not given)	none
O=C(Nc1ccc2nc(-c3ccco3)c(-c3ccco3)nc2c1)NC1CC1	FBPA Giardia inh inconclusive, Sm TGR block inconclusive
Cc1cc(C)cc(NC(=O)C2C3C=CC4(O3)C2C(=O)N(CCCN2CCCCC2)C4C(=O)NC2CCCCC2)c1 (stereo not given)	AmpC inh detg inconclusive
CN(C)c1ccc(CC2C(=O)Nc3ccccc32)cc1 (stereo not given)	FBPA Giardia inh inconclusive, Sm TGR block 14.1µM
CCOC(=O)C1CCN(Cc2nc3ccc([N+](=O)[O-])cc3c(=O)n2-c2ccc(OC)cc2OC)CC1	Sm TGR block 32µM
Cn1cccc1CC(=O)N/N=C/c1ccco1	Sm TGR block 39.8µM
CC(C)(C)c1ccc(CSc2nnc(-c3ccccn3)n2Cc2ccco2)cc1	none
CCN(C(=O)NCc1noc2ccccc12)c1cc(C)ccc1C	none (no result: AmpC inh no detg, FBPA Giardia inh)
CCc1ccccc1NC(=O)CCS(=O)(=O)c1ccc(Br)cc1	none
Cc1ccc(N2C(=O)NC(=O)/C(=C\c3ccc([N+](=O)[O-])o3)C2=O)cc1	FBPA Giardia inh inconclusive, Sm TGR block 8.9µM
C=CC[N@@+]12CC[C@]34c5ccccc5N5/C=C6\C7N(/C=C(\C53)[C@@H](C[C@@H]41)/C(=C/CO)C2)c1ccccc1[C@@]71CC[N@@+]2(CC=C)C/C(=C\CO)[C@@H]6C[C@@H]12 (stereo not given in full)	AmpC inh detg inconclusive (no result: FBPA Giardia inh)
CC[C@]12c3[nH]c4cc(-c5ccco5)ccc4c3CCN1C(=O)[C@@H](CC(=O)NCCN1CCOCC1)C[C@@H]2C(=O)N1CCN(C(=O)C2CC2)CC1	none (no result: AmpC inh detg, FBPA Giardia inh, Sm TGR block)
Cc1ccc(C2=NN(C(=O)c3cccs3)C(c3ccccc3O)C2)cc1 (stereo not given)	AmpC inh no detg 7.9µM (no result: Sm TGR block)
Cc1ccc(CNC(=O)C2c3ccccc3C(=O)N(C)C2c2c[nH]c3ccccc23)o1 (stereo not given)	Sm TGR block 50µM (no result: AmpC inh no detg)
CCNC(=O)C1CCN(Cc2cc3ccccc3n2Cc2ccc(C)cc2)CC1	none (no result: AmpC inh no detg, FBPA Giardia inh)
COc1ccc(NC(=O)c2cc3c([nH]c2=O)CC(c2ccccc2)CC3=O)cc1 (stereo not given)	none (no result: AmpC inh no detg, FBPA Giardia inh)
O=C1NN=C(CSc2n[nH]c(=S)s2)CS1	Sm TGR block 40µM
CSCCC1C(C#N)=C(N)Oc2n[nH]c(-c3cccs3)c21 (stereo not given)	Sm TGR block 13µM
C=CCN1c2ccccc2[C@]23C[C@@H](C(=O)OC)N(S(=O)(=O)c4cccs4)C2=NC(C(=O)OC)=C(C(=O)OC)[C@H]13	none (no result: AmpC inh no detg, AmpC inh detg, Sm TGR block)
S=C(NCCc1ccccc1)Nc1nccs1	Sm TGR block 2.2µM (no result: FBPA Giardia inh)
Cc1ccc(CNCc2ccco2)cc1	FBPA Giardia inh inconclusive, Sm TGR block inconclusive
C[C@]12CCC(=O)C=C1CCC1C3CC[C@](O)(C(=O)CO)[C@@]3(C)CC3OC312 (stereo not given in full)	none (no result: AmpC inh no detg, AmpC inh detg, Sm TGR block)
O=C(NCCCO)Nc1ccc2nc(-c3ccco3)c(-c3ccco3)nc2c1	FBPA Giardia inh inconclusive, Sm TGR block 0.28µM
